# Assay results published in PubChem BioAssay (NCI).
# The panel holds about 83,000 compounds, 20% with a hit somewhere; the sample as a whole holds those more often.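 Negative percent growth values reflect cell death: -40 means 40% of the cells present at the start died, and -100 means all died.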 A number with no mark means an inactive call. The source made the active and inactive calls. The calls were made as follows: active = growth percent below 10; inactive = the rest.
# Columns and labels:
# Assay in all cases: NCI-60 one-dose screen, 48 h (100 = growth as untreated, 0 = no growth, -100 = all killed)
# Settings in all cases: 10 µM unless noted
# [1] = tested on: SK-MEL-2 melanoma
# [2] = tested on: EKVX NSCLC
# [3] = tested on: SN12C renal
# [4] = tested on: UO-31 renal
# [5] = tested on: TK-10 renal
# [6] = tested on: ACHN renal
# [7] = tested on: CAKI-1 renal
# [8] = tested on: A498 renal
# [9] = tested on: CCRF-CEM leukemia
# [10] = tested on: MOLT-4 leukemia
# [11] = tested on: SR leukemia
# [12] = tested on: RPMI-8226 leukemia
# [13] = tested on: OVCAR-8 ovarian
# [14] = tested on: OVCAR-5 ovarian
# [15] = tested on: OVCAR-4 ovarian
# [16] = tested on: SK-OV-3 ovarian
# [17] = tested on: IGROV1 ovarian
# [18] = tested on: OVCAR-3 ovarian
# [19] = tested on: HS 578T breast
# [20] = tested on: NCI/ADR-RES ovarian
SMILES,growth [1],growth [2],growth [3],growth [4],growth [5],growth [6],growth [7],growth [8],growth [9],growth [10],growth [11],growth [12],growth [13],growth [14],growth [15],growth [16],growth [17],growth [18],growth [19],growth [20]
COc1cc2c(cc1OC)C(Sc1ccc(C)cc1)c1c(nc(N)c(C#N)c1N)O2 (stereo not given),-20% (active),-84.3% (active),-64.3% (active),-99.7% (active),-63.6% (active),-95.8% (active),-62.9% (active),-54.7% (active),2.14% (active),-9.07% (active),-4.56% (active),-19.2% (active),3.56% (active),-78.8% (active),-59.2% (active),-70.9% (active),-72.8% (active),-80.7% (active),-6.15% (active),-32.1% (active)
Cc1cc(C)n(C(=O)c2sc(=S)n(-c3ccccc3)c2N=Nc2c(N)n[nH]c2N)n1,110%,102%,105%,84.8%,122%,102%,98.9%,92.8%,95.5%,105%,86.4%,108%,101%,101%,115%,109%,99.8%,119%,113%,115%
NC(=O)c1cccc(-n2ccc3cc(NC(=O)Nc4ccc(N5CCOCC5)c(C(F)(F)F)c4)ccc32)n1,1.78% (active),11.2%,14.1%,4.85% (active),-7.65% (active),11.6%,6.33% (active),-57.1% (active),1.21% (active),-38.9% (active),-23.5% (active),-30.7% (active),11.6%,28%,3.71% (active),19.8%,13.8%,7.68% (active),-21.8% (active),15.9%
O=C(/C=C/c1ccc(F)cc1)c1ccc(O)cc1,115%,104%,91.9%,91.9%,106%,102%,87%,101%,77.6%,92.5%,24.4%,23.9%,98.4%,103%,106%,110%,114%,83.6%,107%,106%
CCO/C=N/C1=C(C#N)C(c2ccc(F)cc2)c2sc3c(CC)cccc3c2O1 (stereo not given),42.7%,49%,22.9%,32.2%,63.9%,28.4%,36.4%,-3.45% (active),13.1%,19.8%,6.82% (active),4.25% (active),27.2%,29.2%,60.4%,64.4%,23.5%,-17.4% (active),32.5%,9.33% (active)
CCCCCc1ccc(S(=O)(=O)Nc2cccc(-c3csc(NC(=O)CNCCN(C)C)n3)c2)cc1,108%,81.4%,91.2%,74.8%,112%,96.4%,86.8%,76.9%,63.5%,61.8%,22.2%,30.3%,95.7%,110%,70%,109%,87.9%,87.7%,90.9%,73.1%
C=CCN(C)S(=O)(=O)/N=C1\NC(=O)NC1=C(Cl)Cl,90%,62.8%,-22.5% (active),92.5%,65.7%,-96.7% (active),2.82% (active),97.6%,-27.1% (active),-19.7% (active),-18.7% (active),5.23% (active),61.2%,-37.5% (active),89.1%,104%,-37.4% (active),-84.3% (active),80.5%,72.5%
N#Cc1cccc(CN2CCc3ncn(Cc4ccc(Cl)cc4)c(=O)c3C2)c1,28.6%,23.7%,15.9%,26%,38.1%,29.8%,10.7%,4.83% (active),35.9%,43.3%,36.2%,22.4%,24.3%,23.8%,16.5%,22.8%,44.1%,21.7%,35.9%,14.7%
NC(N)=Nc1ccc(Oc2cccc(NC(N)=Nc3ccc(Br)c(C(F)(F)F)c3)c2)cc1,83.2%,59.3%,24.5%,89.3%,65.3%,92.9%,72%,48.4%,53.3%,49.3%,4.94% (active),45.5%,65.5%,45.1%,58.9%,57%,-16.6% (active),23.5%,34%,96.8%
CCCCCc1ccc(S(=O)(=O)Nc2cccc(-c3csc(NC(=O)CCCCCN4CCN(CCO)CC4)n3)c2)cc1,105%,81%,85.2%,88.4%,127%,99.4%,95.3%,76.8%,46.7%,14.7%,-19.2% (active),7.46% (active),96.7%,91.6%,80.8%,96.8%,84.5%,75.6%,86.1%,99.6%
Cc1ccc(-n2cc(/C=N/NC(=O)c3nc(N)n[nH]3)c(-c3ccc(S(C)(=O)=O)cc3)n2)cc1,103%,92.9%,96.6%,92.6%,119%,101%,92.6%,97.6%,84%,97.9%,79.3%,100%,100%,105%,101%,104%,98.4%,95.7%,108%,100%
COc1ccc(-n2c(/C=C3\C(=O)Nc4ccccc43)ccc2CO)cc1,104%,94.7%,104%,74.1%,105%,93.6%,84.6%,107%,97.8%,90.2%,105%,94.6%,102%,107%,92.6%,105%,98.5%,114%,106%,102%
Cc1ccc(-n2cc(/C=N/NC(=O)c3ccncc3)c(-c3ccc(S(C)(=O)=O)cc3)n2)cc1,97.7%,95.2%,89.4%,80.4%,118%,98%,90.2%,88.2%,84%,70.4%,63.5%,96.5%,98.7%,103%,102%,96.1%,77.8%,82.3%,90.3%,51.7%
COc1cc(OC)c(/C=C/S(=O)(=O)Cc2ccc(OC)c(NC(=O)CCC(=O)NO)c2)c(OC)c1,46.6%,36.1%,22.7%,34.1%,64.4%,28.1%,25.3%,-20.8% (active),11.5%,17.2%,14.2%,16.9%,17.2%,33.9%,45.3%,32.6%,13.4%,6.69% (active),16.2%,10.2%
CCN1CCN(Cc2ccc(C(=O)Nc3ccc(C)c(Oc4ccc(-c5[nH]nc6ncnc(N)c56)cc4)c3)cc2C(F)(F)F)CC1,90%,106%,86.5%,84.4%,117%,91.9%,88.3%,98.4%,31%,67.4%,11.3%,65.8%,96.7%,94.9%,87%,99.8%,82.1%,116%,64.9%,67.2%
